Rows were chosen to be rich in hits. Some 2.4% of all compounds tested hit in one or more screens of this group.
D2 PAM-1: D2 dopamine receptor (human) potentiation. P14416. HEK293 T-REx D2, calcium flux, EC20 dopamine potentiation. potentiation, % at 10 µM. hit rate 0.34% among 340,000;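 active means potentiation over 3 SD above the plate norm, cut at about 30% in these data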
Target sequence (P14416 whole entry, looked up): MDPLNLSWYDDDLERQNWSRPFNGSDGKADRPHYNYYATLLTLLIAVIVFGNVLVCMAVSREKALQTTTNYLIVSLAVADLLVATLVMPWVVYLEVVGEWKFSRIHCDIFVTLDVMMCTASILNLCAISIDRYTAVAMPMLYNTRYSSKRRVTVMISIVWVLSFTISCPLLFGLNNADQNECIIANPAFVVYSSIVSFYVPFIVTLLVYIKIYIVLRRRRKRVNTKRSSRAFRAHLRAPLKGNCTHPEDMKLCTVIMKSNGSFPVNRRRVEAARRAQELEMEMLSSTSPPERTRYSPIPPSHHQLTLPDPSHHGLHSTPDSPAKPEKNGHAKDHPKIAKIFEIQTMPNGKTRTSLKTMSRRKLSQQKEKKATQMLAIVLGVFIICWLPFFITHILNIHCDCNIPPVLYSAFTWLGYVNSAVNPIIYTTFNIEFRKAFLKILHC
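Calcium flux readout, no-wash dye, 1 read/s. Inducible HEK293 Trex D2 line, overnight 30 C. Compound alone 180 s (agonist flags), then EC20 dopamine, another 180 s to score potentiation.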
D2 PAM-2: positive allosteric modulators of human D2 dopamine receptor; hit rate 0.23% among 360,000; DiscoveRx D2 beta-arrestin cells, luminescence, 90 min; 100% = 57 uM dopamine signal; P14416; potentiation, % (no concentration beside the values); in the data active means potentiation above about 50%
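PathHunter beta-arrestin assay in DiscoveRx D2 cells. Compounds were added with an EC20 of dopamine (50 nM final) for 90 min at 37 deg C. Luminescence was read 1 h after detection reagent, with 57 uM dopamine as the EC100 control.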
D2 antagonist: antagonizes the human D2 dopamine receptor. P14416. hit rate 2% among 340,000. AID 485344. HEK293 TREx D2 cells, calcium flux, dopamine EC80. inhibition, % at 10 µM; in the data active means inhibition above about 30%; inactive means below that, where a call was filed
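Tetracycline-induced HEK293 T-REx cells expressing D2 force-coupled to calcium signalling were dye-loaded, exposed to compound for 180 s, then challenged with an EC80 of dopamine; calcium flux was followed kinetically for a further 180 s.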
D2 ag-1: agonists of human D2 dopamine receptor (beta-arrestin) | hit rate 0.084% among 360,000 | P14416 | activation, % (test concentration not listed) | DiscoveRx PathHunter D2 beta-arrestin, luminescence, 90 min; 100% = 57 uM dopamine signal | AID 624465; in the data active means activation above about 40%
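Agonist mode: compounds alone added to overnight-plated D2 PathHunter cells for 90 min at 37 C, with 57 uM final dopamine (EC100) defining full response. Beta-arrestin recruitment detected by chemiluminescent reagent, read after 1 h at ambient temperature.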
D2 ag-2: activates the human D2 dopamine receptor. HEK293 T-REx D2 cells, calcium flux agonist mode. activation, % at 2 µM. hit rate 0.53% among 340,000. AID 485358;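 active means activation over 3 SD above normal in the single-dose calcium agonist read, cut at about 30% in these data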
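HEK293 Trex D2 cells, tetracycline-induced, o/n 30 C 5% CO2; no-wash Ca dye, RT 30–90 min; 10-cycle baseline, 23 nl cpd added, kinetic Ca read 180 s; agonist hits = positive Ca response.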
Each line names hits and unclear results; the compound was inactive in the other large screens.

CCC(=O)N1CCc2cc(Br)cc(S(=O)(=O)N3CCC(C(=O)Nc4cccc(C)c4)CC3)c21	none (no result: D2 PAM-2, D2 antagonist, D2 ag-1)
O=C(NCc1ccccc1Cl)c1ccc(CSc2nc3ccncc3[nH]2)cc1	none
Cc1ccc(C(=O)Nc2cccc(C(F)(F)F)c2)cc1NC(=O)c1c[nH]c2cc(C(F)(F)F)ccc2c1=O	none (no result: D2 PAM-1, D2 antagonist, D2 ag-2)
N#Cc1ccccc1NC(=O)COC(=O)COc1ccccc1[N+](=O)[O-]	none
S=C(Nc1ccc(Cl)cc1)NC1CC2CCC(C1)N2Cc1ccccc1 (stereo unspecified)	D2 antagonist 93
CC(=O)Nc1ccc(S(=O)(=O)NC2(C(F)(F)F)C(=O)Nc3c2c(=O)[nH]c(=O)n3-c2ccc(C)cc2)cc1 (stereo unspecified)	none (no result: D2 PAM-1, D2 PAM-2, D2 antagonist, D2 ag-1)
COc1ccc(NC(=O)N(C)C[C@H]2OCc3cnnn3CCCC(=O)N([C@H](C)CO)C[C@@H]2C)cc1	none (no result: D2 PAM-1, D2 antagonist, D2 ag-2)
Cc1ccc(S(=O)(=O)N(C)C)cc1NC(=S)NC(=O)C12CC3CC(CC(C3)C1)C2	none
O/N=C1/CCc2nonc2/C1=N/O	D2 antagonist 39.1
COc1ccc(S(=O)(=O)N2CCOC23CCN(C(=O)c2ccccc2OC)CC3)cc1	none
O=C(Nc1ccccc1)C(=O)Nc1ccc2c(c1)N(C(=O)C1CC1)CCC2	D2 antagonist 35.2
COc1ccc(C(=O)NCCC2=CCCCC2)cc1OC	D2 antagonist 35
COc1ccc(Cl)cc1NC(=O)C1CCN(C(=O)C2CC(=O)N(c3ccc(C)cc3)C2)CC1 (stereo unspecified)	D2 antagonist 36.9
CCCCCCN1C[C@@H](O)[C@H](n2cc(C3CC3)nn2)C[C@@H]1c1ccccc1	none (no result: D2 PAM-1, D2 antagonist, D2 ag-2)
Fc1ccc(-c2csc(=S)[nH]2)cc1	D2 antagonist 31.0
CCN1CCN(c2ccc(S(=O)(=O)N3CCOCC3)cc2NC(=O)CCOc2ccccc2)CC1	D2 antagonist 31.8
COc1cccc(N2CCN(c3nc4ccc(C(=O)c5ccccc5)cc4n4c(C)nnc34)CC2)c1	none (no result: D2 PAM-2, D2 antagonist, D2 ag-1)
CC(C)N(C(C)C)S(=O)(=O)c1ccc(N2CCc3ccccc3C2)nc1	none
CCC1CCCN1Cn1cnc2c([nH]c3ccccc32)c1=O (stereo unspecified)	none
O=C(NCc1ccccc1)c1cc(-c2cccs2)on1	none (no result: D2 PAM-1, D2 antagonist, D2 ag-2)
CCCCn1c(Nc2ccccc2)nc2ccccc21	D2 antagonist 36
Cc1cc(C)nc(SCCCNCc2ccc(Br)cc2)n1	D2 antagonist 58.9
CCOc1ccc(N2CC(C(=O)NCCN3C(=O)S/C(=C\c4ccc(OC)cc4)C3=O)CC2=O)cc1 (stereo unspecified)	none
CC1CCCCN1S(=O)(=O)c1ccc(C(=O)Nc2sccc2C(N)=O)cc1 (stereo unspecified)	D2 antagonist 31.4
O=C(C[n+]1cccc(CNC(=O)c2ccc(OC(F)F)cc2)c1)Nc1ccc(F)cc1	none
Cc1cc(NC(=O)C2CCN(S(=O)(=O)Cc3ccccc3)CC2)ccc1-n1cnnn1	D2 antagonist 30
COc1ccc(Nc2nc(Cl)nc(Nc3ccc(OC)cc3OC)n2)c(OC)c1	D2 antagonist 51
CCN(c1ccc(F)cc1)S(=O)(=O)c1cccc2nsnc12	none
COC(=O)c1cc(NC(=O)Cc2cc(OC)c(OC)c(OC)c2)cc(C(=O)OC)c1	D2 antagonist 40
Cc1cc(C)c(S(=O)(=O)NCCc2csc3nc(-c4ccc(Cl)cc4)nn23)c(C)c1	none (no result: D2 PAM-2, D2 antagonist, D2 ag-1)
CN1CCN(CC(C)(C)NS(=O)(=O)c2ccc(Cl)cc2)CC1	none
O=C1NC[C@@H](Cc2cccc3ccccc23)N(CC2(c3ccccc3)CC2)C1=O	D2 PAM-1 32
Cn1cc(S(=O)(=O)N2CCN(c3ccccc3F)CC2)c(=O)n(C)c1=O	D2 antagonist 32
COc1ccccc1CO/N=C/NC(=O)c1c(OC)ccnc1Oc1ccc(F)cc1	D2 antagonist 37
Cc1cc(C(=O)O)ccc1N/C=C1\CCCC(C)C1=O (stereo unspecified)	none
Cc1n[nH]c(=O)c2c1nnn2Cc1ccccc1Cl	D2 antagonist 57.7
COc1cc(Cl)c(C)cc1NC(=O)COC(=O)C1=COCCO1	D2 antagonist 31.6
CN(C(=O)CSc1nnc2[nH]c(=O)cc(-c3ccccc3)n12)c1ccccc1	none (no result: D2 PAM-2, D2 antagonist, D2 ag-1)
CCc1nc2ccc(C(=O)N3CCN(C(=O)c4ccco4)CC3)cn2c1N(CC)Cc1cccc(Br)c1	none (no result: D2 PAM-1, D2 antagonist, D2 ag-2)
CCNc1nc(CSc2ccccc2)nc2sc(C)c(C)c12	D2 antagonist 39
CCc1nnc(NC(=O)C2CCCN(c3nc(C)cc(C)n3)C2)s1 (stereo unspecified)	none
CC(C)c1ccc(C2=NC(c3ccncc3)=Nc3ccc(F)cc3N2)cc1	none (no result: D2 PAM-2, D2 antagonist, D2 ag-1)
COc1ccc(-c2cc(C(=O)Nc3ccccc3SC)no2)cc1	none (no result: D2 PAM-1, D2 antagonist, D2 ag-2)
CCn1cc(C(=O)NCCc2ccc(OC)c(OC)c2)c(=O)c2cc(S(=O)(=O)N3CCOCC3)ccc21	none
COc1ccccc1NC(=O)Nc1nc(C(N)C2CCCCC2)cs1 (stereo unspecified)	none (no result: D2 PAM-1, D2 antagonist, D2 ag-2)
CC(=O)c1ccc(NC(=O)c2cn(-c3ccccc3)nc2-c2ccncc2)cc1	D2 PAM-1 35
CCCn1cnc2c(N)c(C)c(C)cc21	D2 antagonist 32
CCOC(=O)C1CCN(C(=O)Cc2c(F)cccc2Cl)CC1	D2 antagonist 30.8
Cc1csc2nc(-c3cccc(NC(=O)c4ccc(S(N)(=O)=O)cc4)c3)cn12	none (no result: D2 PAM-2, D2 antagonist, D2 ag-1)
COc1ccc(Nc2nc(N)nc(CN3CCC(C)CC3)n2)cc1	none
CC1=NN(c2cccc(F)c2)C(=O)/C1=C/c1ccc(N(C)C)cc1	D2 antagonist 32
CCCN1CC=C2C(C#N)=C(N)C(C#N)(C#N)C(c3cccc(OC)c3OC)C2C1 (stereo unspecified)	D2 ag-2 57
COc1ccccc1C(=O)Nc1ccccc1C(=O)N1C(C)CCCC1C (stereo unspecified)	D2 antagonist 48.3
O=C(Nc1nc2c(F)cccc2s1)c1ccc(S(=O)(=O)N2CCOCC2)cc1	none (no result: D2 PAM-2, D2 antagonist, D2 ag-1)
CCOC(=O)CNC(=O)CC(c1cc(OC)c(OC)c(OC)c1)N1Cc2ccccc2C1=O (stereo unspecified)	none (no result: D2 PAM-2, D2 antagonist, D2 ag-1)
Cc1cc(C)n(-c2nc3ccccc3nc2Nc2cc(C(=O)O)ccc2C)n1	none (no result: D2 PAM-2, D2 antagonist, D2 ag-1, D2 ag-2)
CCCn1cc(S(=O)(=O)c2ccccc2)c(=O)c2cc(OC)c(OC)cc21	D2 PAM-1 39.4
CN1CCC(N(C)S(=O)(=O)c2ccc(F)cc2F)CC1	D2 antagonist 33
Cc1cccc(N2CCN(c3ccc4cc(S(=O)(=O)N5CCC(C)CC5)ccc4n3)CC2C)c1 (stereo unspecified)	none (no result: D2 PAM-2, D2 antagonist, D2 ag-1)
O=C(NCCc1ccccc1)c1ccc2c(c1)CCN2S(=O)(=O)c1ccc(Cl)cc1	none (no result: D2 PAM-2, D2 antagonist, D2 ag-1)
COc1ccc(OC)c(NC(=O)Cn2cc(S(=O)(=O)c3ccccc3)c(=O)c3cc(C)ccc32)c1	none (no result: D2 PAM-2, D2 antagonist, D2 ag-1)
S=C(Nc1ccc(Cl)cc1Cl)NC1CCN(Cc2ccccc2)CC1	D2 antagonist 75
Cn1c2ccccc2c(=O)c2c(=O)n(-c3ccccc3)c(C3CCCCC3)nc21	none
NC(=O)c1c(NC(=O)Cc2ccccc2)sc2c1CCN(Cc1ccccc1)C2	D2 antagonist 47.4
CCn1c(C(=O)Nc2ccc(C)cc2C)cc2sc(Cl)cc21	none (no result: D2 PAM-2, D2 antagonist, D2 ag-1, D2 ag-2)

Compound activity as filed in PubChem.
